Bioassay records (PubChem BioAssay)
HT1080 IDH1KD tx – qHTS for induction of synthetic lethality in tumor cells producing 2HG: qHTS for the HT-1080-IDH1KD cell line; HT-1080 IDH1 knockdown viability, ATP luminescence, 48 h; Potency, µM (highest dose often 46.1 µM), hits mostly cytotoxic; 360,000 compounds, 2% hits; AID 686971, 2013
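Assay cells: HT-1080 with IDH1 knockdown, 750 per well, RPMI/5% FBS. Exposure: 48 h at 37 °C following 2 h pre-incubation. Read: CellTiter-Glo luminescence; fitted concentration-response, curve class assigned.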
HT1080-NT tox – qHTS for induction of synthetic lethality in tumor cells producing 2HG: qHTS for the HT-1080-NT fibrosarcoma cell line. HT-1080-NT fibrosarcoma viability, CellTiter-Glo ATP luminescence, 48 h. Potency, µM (series often up to 46.1 µM), most hits filed as cytotoxic. 360,000 compounds, 1.6% hits. AID 686970, 2013;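 further: NT is the 2HG producing partner of a matched IDH1 knockdown line; nearly all actives have a fitted effect of over 55% in size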
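Viability of the 2HG-overproducing fibrosarcoma line after 48 hours of compound exposure at 37 degrees C was determined by luminescence with CellTiter-Glo, and concentration-effect curves were then fitted and categorized.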
TDP1 cell CPT – qHTS for Inhibitors of human tyrosyl-DNA phosphodiesterase 1 (TDP1): qHTS in cells in presence of CPT; chicken DT40 Tdp1-/-;hTDP1 cells + 20 nM CPT, ATP luminescence, 48 h; Potency, µM (doses to about 46.2 µM), actives largely listed as inhibitors; 420,000 compounds, 12% hits; further: nearly all actives have a fitted effect of over 55% in size
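Chicken DT40 Tdp1-/- cells complemented with human TDP1, 400 cells/well, exposed to compounds plus 20 nM camptothecin for at least 48 h at 37 C; viability read as ATP content by CellTiter-Glo luminescence.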
IL1B secr inh – qHTS for Inhibitors of Inflammasome Signaling: IL-1-beta AlphaLISA Primary Screen; THP-1 LPS/ATP IL-1B secretion, AlphaLISA, 16 h; active compounds read low; activity change, % at 57.5 µM; 360,000 compounds, 4.7% hits; AID 743279, 2014; in the data active means activity change below about -50%; inconclusive means mostly about -30% to -49%
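Secreted IL-1B measured by AlphaLISA bead assay after 16 h compound exposure of THP-1 cells; compounds (final up to 57.5 uM) added 1 h before LPS (250 ng/mL) and ATP (1.25 mM) stimulation; lower signal means less secretion.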
TDP1 cell noCPT – qHTS for Inhibitors of human tyrosyl-DNA phosphodiesterase 1 (TDP1): qHTS in cells in absence of CPT. DT40 Tdp1-/- hTDP1 cells, no CPT, ATP luminescence, 48 h. 420,000 compounds, 15% hits. AID 686978, 2013. Potency, µM (top dose mostly 46.2 µM), usual class: inhibitors; further: nearly all actives have a fitted effect of over 55% in size
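Luminescent ATP content (CellTiter-Glo) served as the growth readout. Knockout chicken DT40 cells expressing human TDP1 were exposed to compounds without camptothecin for a minimum 48 hr at 37 °C.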
Hits are given with their value; n = inactive; u = inconclusive; x = no result given; ! = not confirmed by another sample; [ ] = remark or other dose. Only some compounds are listed: those with a hit (about 19% of all), similar ones and a draw of the others. Unless noted, the call rests on the fitted dose curve; in most records, active means well fitted curve in the direction sought with a large enough effect; inconclusive means small, poorly fitted or top-dose-only effect, or another doubt; inactive means no such curve, though single readings can be large; an effect the other way counts as inactive or inconclusive.

SMILES	HT1080 IDH1KD tx	HT1080-NT tox	TDP1 cell CPT	IL1B secr inh	TDP1 cell noCPT
CC12C=CC(=O)C=C1CCC1C3CCC(O)(C(=O)CO)C3(C)CC(O)C12F (centres undefined)	u	u	n	-57	n
Cc1cc(Br)ccc1Nc1nc(N)nc(N)c1N=O	n	n	10µM	u	u
CCOc1ccc2cc(/C=C/C(=O)c3ccco3)c(Cl)nc2c1	n	n	u	u	20.6µM
CC(=O)Oc1ccc(N(C(C)=O)S(=O)(=O)c2ccc(C)cc2)c2ccccc12	u	u	5.17µM	n	5.17µM
CCOc1cc(S(=O)(=O)n2nc(C)cc2C)ccc1F	n	n	n	n	n
CCC1=NN(C(=O)c2ccc(Cl)cc2)C(O)(c2ccc(C)cc2)C1 (centres undefined)	u	u	u	n	u
C(=NNc1nnn(Cc2ccccc2)n1)c1ccccc1	18µM	9.2µM	u	n	u
CC(=NNC(=S)N1CCCCC1)c1cccc(C)n1	u	n	0.0092µM	n	0.0184µM
CC(=O)OCC(=O)C1(O)CCC2C3CCC4=CC(=O)CCC4(C)C3(F)C(O)CC21C (centres undefined)	u	n	n	-53	n
N#Cc1ccc(NC(=O)CCc2ccc(S(=O)(=O)N3CCOCC3)cc2)cc1	n	n	n	n	n
COc1ccc(NC2=Nc3ccccc3N3C2=Nc2c(c(C)nn2-c2ccc(C)cc2)C3c2cccnc2)cc1 (centres undefined)	n	n	21µM	n	u
Nc1ccc(C=C2C=Cc3ccccc32)cc1	n	n	n	-74	n
CCCCn1c(N)c(N(CCOC)C(=O)CN(C)S(=O)(=O)c2ccc(C)cc2)c(=O)[nH]c1=O	n	n	n	n	n
O=C(CCNC(=O)c1ccccc1Cl)Nc1nc(-c2ccccc2Cl)cs1	n	n	u	n	18µM
N#C/C(=C\c1cc(Cl)cc(Cl)c1)c1cccnc1	x	x	n	x	n
COc1cccc2sc3ccc(NCc4ccc5c(c4)OCO5)cc3c(=O)c12	n	n	u	n	u
Cc1cccc(N=C2NN=C(c3ccccc3F)CS2)c1C	n	n	n	n	u
CCOC(=O)c1c(S(=O)(=O)N2CCCC(C(=O)NCc3cccc(OC)c3)C2)c(C)n(C)c1C (centres undefined)	x	x	n	x	n
COCCNC(=O)c1ccc(CSCc2cccc(Cl)c2)o1	n	n	u	n	u
CCN1CCN(CCCOc2ccc(-c3ccccc3)cc2)CC1	u	u	u	-55.5	u
CCN1CCN(c2ccc(S(=O)(=O)N3CCOCC3)cc2NC(=O)/C=C/c2ccc(OC)cc2OC)CC1	n	n	26µM	n	u
O=C(O)c1ccc(Nc2nc3ccccc3n3cnnc23)cc1	x	x	u	x	7.3µM
CC(=O)Oc1ccc(N(C(C)=O)S(=O)(=O)c2ccc(Cl)cc2)c2ccccc12	u	u	29.1µM	n	u
COc1cc(F)c(S(=O)(=O)Nc2c(C)n(C)n(-c3ccccc3)c2=O)cc1OC	x	x	n	x	n
CCc1ccc(-n2nc3ccc(NC(=O)c4cc5ccccc5o4)cc3n2)cc1	x	x	u	x	4.61µM
SMILES	HT1080 IDH1KD tx	HT1080-NT tox	TDP1 cell CPT	IL1B secr inh	TDP1 cell noCPT
Cn1ccc2c(-c3cccc(C=O)c3)cc3c(c21)C1CCC3C1 (centres undefined)	u	u	23µM	n	u
CCOc1ccc(Oc2cc(NC(=O)c3ccco3)cc([N+](=O)[O-])c2)cc1	n	n	n	n	16µM
Cc1cc(C(=O)CSc2n[nH]c(N)n2)c(C)n1C1CC1	n	n	u	n	20.6µM
CCc1ccc(OCCSc2nc3ccccc3n2CC(=O)O)cc1	n	n	n	n	n
CN1CCN(C(=S)c2cn(Cc3ccc(F)cc3)c3ccccc23)CC1	n	n	u	n	u
O=C(Nc1cccc(C(F)(F)F)c1)C1Cc2c(-c3ccccc3)ccnc2O1 (centres undefined)	23µM	u	u	n	26µM
Cc1noc(C)c1S(=O)(=O)N(CC(=O)NCc1ccc2c(c1)OCO2)c1ccc(C(C)C)cc1	n	n	u	n	u
CCN(CC)C(=O)[C@H]1C[C@H](CC(=O)NCc2cccc(C(F)(F)F)c2)C(=O)N2CCc3c([nH]c4cc(CCC(=O)N(C)C)ccc34)[C@]12C	n	n	u	n	u
O=C(C[C@@H]1C/C=C\C[C@H](NC(=O)OCC2c3ccccc3-c3ccccc32)C(=O)OC[C@@H]2CCCN2C1=O)N[C@H](CO)Cc1ccccc1	n	n	7.3µM	n	10µM
C[C@]12CCC(=O)C=C1CC[C@@H]1[C@@H]2CC[C@@]2(C)[C@H]1CC[C@@]21CCC(=O)O1	n	n	u	n	9.2µM
COc1ccc(NC(=O)c2c(C(=O)Nc3ccccc3)sc3nc(C)cc(=O)n23)cc1	x	x	n	x	n
O=C(NC1CCCc2ccccc21)C(Cc1ccccc1)NS(=O)(=O)c1cccs1 (centres undefined)	n	n	n	n	n
O=C1c2cc(Cl)ccc2OC2(CCNCC2)C12CC(c1ccc(Cl)cc1)=NO2 (centres undefined)	n	n	18µM	u	18µM
CS/C(=N\S(=O)(=O)c1cccs1)Nc1cccc(Cl)c1C	n	n	14.6µM	n	u
CC(NC(=O)COC(=O)c1ccc([N+](=O)[O-])o1)c1ccccc1 (centres undefined)	n	n	n	n	n
C=C(C)CSc1nc2nc(C)cc(C)n2n1	n	n	n	n	n
Cc1c(C(=O)N2CCCC2)sc(NC(=O)c2cccc(Cl)c2)c1C#N	n	n	u	n	25.9µM
O=S(=O)(c1ccc(C2CCCCC2)cc1)N1CCCC1	n	n	u	-64.7	u
COc1ccc(NC(=S)NC(NC(=O)c2cccc3ccccc23)C(Cl)(Cl)Cl)c([N+](=O)[O-])c1 (centres undefined)	n	n	u	-56	u
Cn1c(NN)nc2sc3c(c2c1=O)CC(C)(C)OC3	12.6µM	u	u	n	u
O=C(/C=C/c1ccc(Cl)cc1Cl)c1nc2ccccc2[nH]1	u	u	12µM	n	u
COc1cccc(-c2nc(SCc3cc(=O)c4ccc(C)c(C)c4[nH]3)n[nH]2)c1	x	x	u	x	8.2µM
Cc1cccc(OCC(=O)Nc2ccc(NC(=O)c3ccccc3)cc2)c1	n	n	n	n	n
